Sampled rows, rich in hits. Any-hit rate of the full collection: about 31%.
CYP2C9 inh – human CYP2C9 inhibition; P11712; CYP2C9 Supersomes, luciferin-H conversion, luminescence; inhibition, % at 5 µM; actives 20% (n = 96,000); AID 777;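 active means blocking of liver enzyme CYP2C9 beyond about 50% at 5 µM, limit read from the data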
Target sequence (P11712 whole entry, looked up): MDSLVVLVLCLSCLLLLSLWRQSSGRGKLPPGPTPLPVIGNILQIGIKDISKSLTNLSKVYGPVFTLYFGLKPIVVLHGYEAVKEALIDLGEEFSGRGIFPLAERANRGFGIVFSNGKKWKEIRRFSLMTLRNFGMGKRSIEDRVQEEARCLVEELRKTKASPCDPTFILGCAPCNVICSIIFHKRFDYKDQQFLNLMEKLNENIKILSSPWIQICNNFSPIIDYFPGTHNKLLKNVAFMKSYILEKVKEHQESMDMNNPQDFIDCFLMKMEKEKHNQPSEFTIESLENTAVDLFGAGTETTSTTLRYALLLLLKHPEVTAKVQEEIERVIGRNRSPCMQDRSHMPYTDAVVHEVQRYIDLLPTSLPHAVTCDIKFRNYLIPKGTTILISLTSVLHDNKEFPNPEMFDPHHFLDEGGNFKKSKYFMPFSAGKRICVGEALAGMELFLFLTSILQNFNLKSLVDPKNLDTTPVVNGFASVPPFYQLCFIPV
CYP2C9 act – activators of human CYP2C9 | P11712 | recombinant CYP2C9, luciferin-H conversion, luminescence; active compounds read high; factor 1 = untreated enzyme, 0 = blocked | activation factor at 5 µM | actives 1.4% (n = 96,000);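 active means activation factor of 2 or more for CYP2C9 at a 5 µM dose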;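 further: 0 = sulfaphenazole-blocked wells and 1 = vehicle-only wells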
CYP2C19 act – increases human CYP2C19 enzyme activity. recombinant CYP2C19, luciferin-H EGE luminescence; active compounds read high; 0 = fully inhibited enzyme, 1 = untreated enzyme. activation factor at 5 µM. 96,000 tested, under 10 active. AID 1025;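 active means activation factor of at least 2 at 5 µM in the primary screen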;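 further: 0 = wells with 2.5 mM tranylcypromine and 1 = vehicle-only wells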
PLAP act – human PLAP activation; P05187; purified PLAP enzyme, luminescent substrate read-out; active compounds read high; activation fold at 20 µM; actives 1.2% (n = 96,000); AID 696; in the data active means activation fold above about 2
CYP2C19 inhib – human CYP2C19 inhibition | actives 21% (n = 96,000) | AID 778 | inhibition, % at 5 µM | CYP2C19 Supersomes, luciferin-H EGE luminescence, 30 min;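 active means CYP2C19 inhibition above a set limit at 5 µM in the primary screen, cut at about 50% in these data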;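 further: plate controls were negative control wells for no effect and 2.5 mM tranylcypromine positive control for full effect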
* hit, by the source's call.

SMILES	CYP2C9 inh	CYP2C9 act	CYP2C19 act	PLAP act	CYP2C19 inhib
COc1cccc(NC(=O)Cc2cccs2)c1	21	0.8	0.5	0.9	51*
CC(=O)/C(=N/Nc1ccccc1)N1CCOCC1	-6	1.1	0.8	1	16
CCOc1ccc(NS(=O)(=O)c2ccc(OCC)c3ncccc23)cc1	68*	0.3	0.8	1.3	25
CC(c1ccccc1)N1CC(C(=O)N2CCN(c3ccccc3)CC2)CC1=O (stereo unspecified)	-11	1.1	1	1.3	2
O=C1CC(NCc2ccc3c(c2)OCO3)C(=O)N1Cc1ccc2c(c1)OCO2 (stereo unspecified)	23	0.8	0.5	1.1	50
CC(=O)Nc1cccc(NC(=O)CSc2nnnn2C(C)C)c1	17	0.8	0.6	0.9	42
Cc1ccc(-n2c(C)cc(C)c(C#N)c2=O)cc1Cl	8	0.9	0.9	1	12
COC(=O)Oc1ccc(/C=N/NC(=O)CSCc2ccccc2Br)cc1OC	67*	0.3	0.4	1	56*
COc1ccccc1N1CCN(C(=O)c2cc3c(=O)n(C)c4ccccc4c3n2C)CC1	61*	0.4	0.1	1.6	89*
CN1CCN(S(=O)(=O)c2ccc(Sc3nnc(-c4cccs4)n3-c3ccccc3)nc2)CC1	8	0.9	1	1.5	-3
CCOC(=O)c1[nH]c(CSc2nnc(-c3ccncc3)n2CCOC)c(C(=O)OCC)c1C	94*	0.1	0.3	1	65*
CCOC(=O)CSc1nnc(CNC(=O)c2cccs2)n1-c1cc(C)ccc1C	20	0.8	1	1.2	-1
Cc1cc(NC(=O)CCC(=O)N(c2ccc(F)cc2)C(C(=O)NC2CCCC2)c2ccncc2)no1 (stereo unspecified)	30	0.7	0.5	1.3	48
CC(=O)N1CCC(O)(c2cccc(C(F)(F)F)c2)CC1	10	0.9	0.7	1.2	28
CCc1ccc(NC(=O)Cn2c(=O)n(CCCC(=O)NCc3ccco3)c(=O)c3ccccc32)cc1	28	0.7	0.9	0.9	10
COC(=O)C(CCSC)NC(=O)CNS(=O)(=O)c1ccc(Cl)cc1 (stereo unspecified)	22	0.8	0.8	1	21
Nn1c(SCC(=O)N2CCCCC2)nnc1-c1ccncc1	5	0.9	0.9	0.9	14
O=C(OCc1nc2ccccc2c(=O)[nH]1)c1cccs1	59*	0.4	0.4	1.1	58*
Cc1cc(NC(=O)CSc2nc(C(C)C)nc3sc4c(c23)CCCC4)no1	76*	0.2	0.2	0.8	80*
Cc1cc(OCCCn2ccnc2)cc(C)c1Cl	97*	0	0	0.8	100*
CCCCNc1oc(-c2cccs2)nc1S(=O)(=O)c1ccccc1	30	0.7	0.8	0.9	19
O=Cc1c(Sc2ccccc2)nc2ccccn2c1=O	29	0.7	0.3	1	72*
Cc1coc(C)c1C(=O)CC1(O)C(=O)N(CCc2ccccc2)c2ccccc21 (stereo unspecified)	45	0.6	0.6	1.3	42
CN(CCCNC(=O)c1cccn2c(=O)c3ccccc3nc12)Cc1ccccc1	26	0.7	0.6	1.5	38
O=C(Nc1cccc(F)c1)C1CCN(c2nnnn2-c2ccccc2)CC1	51*	0.5	0.6	1.2	38
SMILES	CYP2C9 inh	CYP2C9 act	CYP2C19 act	PLAP act	CYP2C19 inhib
N#CCCN(Cc1cccnc1)C(=O)c1ccc(S(=O)(=O)N2CCOCC2)cc1	1	1	1	1	3
O=C1NCCN1Cc1ccc(F)cc1	-6	1.1	0.9	1	14
Cc1ccc2c(c1)nnn2C1CCN(S(=O)(=O)c2cccc(S(=O)(=O)N(C)C)c2)CC1	46	0.5	0.1	1.7	86*
CCOC(=O)N1CCN(C(=O)CN2C(=O)CC(C)(C)S(=O)(=O)c3ccccc32)CC1	-64	1.6	0.5	0.9	55*
COC(=O)c1c(-c2ccc(Br)cc2)noc1N	50	0.5	0.2	1	78*
COc1ccc(CSc2nnnn2Cc2ccccc2)cc1OC	75*	0.3	0.1	1.7	89*
CCOc1ccccc1NC(=O)C1CCCN(C(=O)NCc2ccccc2)C1 (stereo unspecified)	-78	1.8	0.5	0.9	51*
Nc1nonc1N1CCCCC1	4	1	0.9	0.9	9
CCCCCCC(=O)Nc1ccc(C(=O)N2CCCC2)cc1	-8	1.1	1	1	2
COc1cccc(NC(=O)Cc2ccccc2)c1	31	0.7	0.1	1	94*
CCOC(=O)c1c(C)n(OCc2ccccc2)c2ccc3nonc3c12	60*	0.4	1	1	-3
Cc1[nH]n(-c2ccccc2)c(=O)c1N=Nc1nccs1	58*	0.4	0.9	0.7	7
Cc1ccccc1S(=O)(=O)c1c(C)cc(C)n(CC(C)C)c1=O	81*	0.2	0.2	1	82*
CCCCOc1ccc(C(=O)Oc2ccc(C)nc2)cc1	55*	0.5	0.8	1	20
CC(C)OC(=O)c1c(NC(=O)c2cnn3c2NC(c2ccccc2)CC3C(F)(F)F)sc2c1CCCC2 (stereo unspecified)	23	0.8	1	1.3	-1
Cc1cc(C)n(Cc2ccc(C(=O)NCc3ccco3)o2)n1	22	0.8	0.8	1.5	24
CCn1cc(Br)c(C(=O)Nc2ccc(OC)cc2)n1	20	0.8	0.3	0.9	74*
Cc1cc(C)c(C)c(OCC(=O)NCC2CCCO2)c1 (stereo unspecified)	-57	1.6	0.4	1.2	63*
CSCC[C@H](NC(=O)OC(C)(C)C)c1nnc(SCC(=O)Nc2c(C)cccc2C)o1	58*	0.4	0.9	1.1	8
CN(C(=O)COC(=O)c1ccc(Cl)cc1N)C1CCS(=O)(=O)C1 (stereo unspecified)	-5	1.1	1.3	1	-33
Cc1cc(NC(=O)c2cc(C(C)C)on2)nn1Cc1ccc(Cl)cc1	40	0.6	0.3	1.2	65*
CCOc1ccc(-c2nnc(SCc3nc4ccccc4[nH]3)n2N)cc1	13	0.9	0.8	2.4*	21
Nc1cccc(-n2nncc2-c2ccc(Cl)cc2)c1	16	0.8	0.2	0.9	77*
O=C(Nc1ccc2c(c1)OCO2)c1cccc2c1C(=O)N(Cc1cccnc1)C2	77*	0.2	0.7	0.9	34
CCOC(=O)c1ccc(COc2nc3ccccc3nc2-c2ccccc2NC(C)=O)o1	29	0.7	0.7	0.9	26
CCC1Sc2ccccc2N(CC(=O)NCc2ccccc2OC)C1=O (stereo unspecified)	-37	1.4	0.8	0.9	25
COc1ccc(OC)c(C(C)NC=O)c1 (stereo unspecified)	-9	1.1	1	0.9	-4
